Laboratory results as given in PubChem BioAssay.
A number with no mark means an inactive call. This is one part of the list. Active and inactive are the calls of the source.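 Rule for the calls, unless noted: active = inhibition above the hit cutoff set in the earlier primary screen (cut at about 27% in these data); inactive = the rest.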

What was measured:
[1] = target: Protein phosphatase methylesterase 1 (Homo sapiens) (UniProt Q9Y570); test: PME-1 inhibitor activity retest, confirmation, biochemical, fluorescence polarization, FP-Rh probe, triplicate (AID 2171); settings: recombinant PME-1, FP-Rh probe fluorescence polarization; at 5.9 µM; active compounds read high;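 note: 0% = enzyme with DMSO and 100% = wells lacking PME-1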
[2] = target: Nuclear receptor coactivator 3 (Homo sapiens) (UniProt Q9Y6Q9); test: SRC3 coactivator transcriptional activity inhibitors, confirmation, cell-based, luminescence, quadruplicate (AID 588792;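 active = mean inhibition over 43.08%, the solvent-only control mean plus 3 SD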;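 note: 0% = DMSO treated cells and 100% = gossypol at 36 µM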); settings: HEK293 GAL4-SRC3 luciferase reporter, at 3.6 µM, active compounds read high
[3] = system: transactivating tegument protein VP16 (Human herpesvirus 1), Gal4-VP16 luciferase reporter; test: VP16 transactivation inhibitors, counter-screen for SRC3 inhibitor project, cell-based, luminescence, high throughput (AID 588794; in the data active = inhibition above about 30%); settings: mammalian cells, VP16-driven luciferase reporter luminescence; at 3.6 µM; active compounds read high
[4] = target: (Lyso)-N-acylphosphatidylethanolamine lipase (Mus musculus) (UniProt Q8VD66); test: ABHD4 inhibitors, retest, confirmation, biochemical, fluorescence polarization, mouse (AID 720658;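 active = mean inhibition across replicates above the hit cutoff set in the primary screen, cut at about 30% in these data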;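 note: 0% = wild-type ABHD4 with DMSO and 100% = catalytically dead S159A mutant with DMSO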); settings: purified mABHD4, FP-Rh probe fluorescence polarization; at 8.92 µM; active compounds read high
[5] = system: HIV-1 integrase (multimerization); test: HIV-1 IN multimer formation enhancers, counter-screen for LEDGF/p75 integration inhibitor project, biochemical, TR-FRET (AID 1053131; in the data active = activation above about 8.9%); settings: TR-FRET HIV-1 integrase multimerization, at 7.7 µM, active compounds read high
[6] = TR-FRET optical interference artefacts, confirmation, artefact control for LEDGF/p75-dependent integration inhibitor project, biochemical, HIV-1 IN multimerization (AID 1053135;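 active = inhibition above the mean over all tested compounds plus 3 SD, which no compound reached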;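 note: 0% = integrase with antibodies and DMSO and 100% = antibodies without integrase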); settings: TR-FRET optical interference counterscreen, at 7.7 µM, active compounds read high
[7] = system: HIV-1 integrase / human LEDGF/p75 complex; test: inhibitors of HIV-1 IN-LEDGF/p75 DNA integration, confirmation, biochemical, TR-FRET (AID 1053136; in the data active = inhibition above about 14%); settings: TR-FRET LEDGF/p75-dependent HIV-1 integration, at 3.7 µM, active compounds read high
[8] = STAT3 reporter inhibitors, retest of hits, confirmation, U3A cells, luciferase, luminescence (AID 1265;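 active = inhibition above the hit cutoff computed for the primary STAT3 screen, cut at about 44% in these data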;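 note: 0% = IL-6 plus DMSO and 100% = IL-6 plus nifuroxazide control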); settings: IL-6 STAT3 luciferase reporter, at 5.7 µM, active compounds read high
[9] = NF-kB reporter inhibitors in human cells, confirmation, counter-screen for STAT3 inhibitor project, cell-based, HEK293T, luciferase, TNF-alpha stimulus (AID 1308;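 active = inhibition above the mean of solvent-only control wells plus 3 SD, cutoff set per campaign, cut at about 13% in these data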;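 note: 0% = TNF-alpha with DMSO and 100% = TNF-alpha with MG high control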); settings: TNF-alpha induced, at 5.7 µM, active compounds read high
[10] = STAT1 reporter inhibitors, IFN-gamma induced, confirmation, counter-screen for STAT3 inhibitor project, cell-based, NIH 3T3, luciferase luminescence (AID 1317;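 active = inhibition above the mean plus 3 SD of solvent-only control wells, limit set per screening run, cut at about 16% in these data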;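 note: 0% = DMSO with IFN-gamma and 100% = nifuroxazide control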); settings: NIH 3T3 STAT1-luciferase reporter, at 5.7 µM, active compounds read high
[11] = StAR promoter reporter inhibitors, counter-screen for LRH-1 inverse agonist project, cell-based, luminescence, high throughput (AID 651611; in the data active = inhibition above about 28%); settings: StAR promoter luciferase reporter counterscreen, at 3.6 µM, active compounds read high
[12] = target: Nuclear receptor subfamily 5 group A member 2 (Homo sapiens) (UniProt O00482); test: LRH-1 (NR5A2) inverse agonists, retest, confirmation, cell-based, luminescence (AID 651613; in the data active = inhibition above about 42%;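 note: HEK293T cells co-transfected with LRH-1 and StAR promoter luciferase reporter; 0% = vehicle wells and 100% = parental cells lacking receptor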); settings: cell-based LRH-1 luciferase reporter, inverse agonism; at 3.6 µM; active compounds read high
[13] = target: Steroidogenic factor 1 (Homo sapiens) (UniProt Q13285); test: SF1 (NR5A1) inverse agonists, counter-screen for LRH-1 inverse agonist project, cell-based, luminescence, high throughput (AID 651614; in the data active = inhibition above about 44%;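 note: cells cotransfected with StAR promoter reporter and SF1 expression vector; 0% = vehicle on cells with receptor and 100% = vehicle on cells lacking receptor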); settings: cell-based SF1 luciferase reporter, at 3.6 µM, active compounds read high
[14] = VP16 transactivation reporter inhibitors, counter-screen for LRH-1 inverse agonist project, cell-based, luminescence, high throughput (AID 651615; in the data active = inhibition above about 33%); settings: Gal4-VP16 luciferase reporter cells, at 3.6 µM, active compounds read high
[15] = Gal4-VP16 luciferase reporter inhibitors, counter-screen for COUP-TFII antagonist project, cell-based, luminescence, HEK293 (AID 687007; in the data active = inhibition above about 13%); settings: at 8.5 µM, active compounds read high
[16] = target: COUP transcription factor 2 (Homo sapiens) (UniProt P24468); test: NR2F2 transcriptional activity inhibitors, confirmation, cell-based, luciferase reporter, HEK293, triplicate (AID 687008;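 active = mean inhibition over three repeats above a set limit taken from the earlier primary screen, cut at about 38% in these data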;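 note: 100% = cells given the luciferase reporter alone without the COUP-TF2 vector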); settings: HEK293 NGFI-A luciferase reporter, luminescence; at 8.5 µM; active compounds read high
[17] = target: Peroxisome proliferator-activated receptor gamma (Homo sapiens) (UniProt P37231); test: agonists of PPARgamma SRC-2 coactivator recruitment, confirmation, biochemical, HTS (AID 1297; in the data active = activation above about 22%;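 note: 0% = vehicle alone and 100% = reference agonist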); settings: biochemical SRC-2 recruitment by PPARgamma; at 8 µM; active compounds read high
[18] = target: Peroxisome proliferator-activated receptor gamma (Homo sapiens) (UniProt P37231); test: PPARgamma agonists recruiting SRC-1 coactivator, confirmation, biochemical (AID 1300; in the data active = activation above about 20%;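 note: 0% = vehicle wells and 100% = reference agonist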); settings: PPARgamma–SRC-1 coactivator recruitment biochemical assay; at 8 µM; active compounds read high
[19] = target: Peroxisome proliferator-activated receptor gamma (Homo sapiens) + Nuclear receptor coactivator 3 (Homo sapiens) (UniProt P37231+Q9Y6Q9); test: PPARgamma-driven SRC-3 coactivator recruitment agonists, confirmation, biochemical (AID 1301; in the data active = activation above about 24%;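 note: 0% = vehicle wells and 100% = reference agonist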); settings: biochemical PPARgamma-SRC-3 coactivator recruitment, agonist mode; at 8 µM; active compounds read high
Peroxisome proliferator-activated receptor gamma (Homo sapiens) + Nuclear receptor coactivator 3 (Homo sapiens), sequence (P37231 whole entry, looked up): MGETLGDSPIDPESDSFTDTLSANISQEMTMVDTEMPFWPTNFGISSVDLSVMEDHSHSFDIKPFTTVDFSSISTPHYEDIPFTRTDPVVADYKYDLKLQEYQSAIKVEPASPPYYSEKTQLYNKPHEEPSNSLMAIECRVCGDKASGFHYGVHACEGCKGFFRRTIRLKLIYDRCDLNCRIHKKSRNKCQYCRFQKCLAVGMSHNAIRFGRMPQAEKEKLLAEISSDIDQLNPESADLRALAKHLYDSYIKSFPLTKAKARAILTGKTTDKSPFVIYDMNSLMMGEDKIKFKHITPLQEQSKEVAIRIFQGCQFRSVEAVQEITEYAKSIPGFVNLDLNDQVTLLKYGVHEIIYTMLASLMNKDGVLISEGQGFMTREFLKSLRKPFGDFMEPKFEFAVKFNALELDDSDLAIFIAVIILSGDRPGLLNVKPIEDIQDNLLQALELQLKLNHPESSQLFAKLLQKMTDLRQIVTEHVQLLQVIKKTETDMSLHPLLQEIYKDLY
Peroxisome proliferator-activated receptor gamma (Homo sapiens) + Nuclear receptor coactivator 3 (Homo sapiens), sequence (Q9Y6Q9 whole entry, looked up): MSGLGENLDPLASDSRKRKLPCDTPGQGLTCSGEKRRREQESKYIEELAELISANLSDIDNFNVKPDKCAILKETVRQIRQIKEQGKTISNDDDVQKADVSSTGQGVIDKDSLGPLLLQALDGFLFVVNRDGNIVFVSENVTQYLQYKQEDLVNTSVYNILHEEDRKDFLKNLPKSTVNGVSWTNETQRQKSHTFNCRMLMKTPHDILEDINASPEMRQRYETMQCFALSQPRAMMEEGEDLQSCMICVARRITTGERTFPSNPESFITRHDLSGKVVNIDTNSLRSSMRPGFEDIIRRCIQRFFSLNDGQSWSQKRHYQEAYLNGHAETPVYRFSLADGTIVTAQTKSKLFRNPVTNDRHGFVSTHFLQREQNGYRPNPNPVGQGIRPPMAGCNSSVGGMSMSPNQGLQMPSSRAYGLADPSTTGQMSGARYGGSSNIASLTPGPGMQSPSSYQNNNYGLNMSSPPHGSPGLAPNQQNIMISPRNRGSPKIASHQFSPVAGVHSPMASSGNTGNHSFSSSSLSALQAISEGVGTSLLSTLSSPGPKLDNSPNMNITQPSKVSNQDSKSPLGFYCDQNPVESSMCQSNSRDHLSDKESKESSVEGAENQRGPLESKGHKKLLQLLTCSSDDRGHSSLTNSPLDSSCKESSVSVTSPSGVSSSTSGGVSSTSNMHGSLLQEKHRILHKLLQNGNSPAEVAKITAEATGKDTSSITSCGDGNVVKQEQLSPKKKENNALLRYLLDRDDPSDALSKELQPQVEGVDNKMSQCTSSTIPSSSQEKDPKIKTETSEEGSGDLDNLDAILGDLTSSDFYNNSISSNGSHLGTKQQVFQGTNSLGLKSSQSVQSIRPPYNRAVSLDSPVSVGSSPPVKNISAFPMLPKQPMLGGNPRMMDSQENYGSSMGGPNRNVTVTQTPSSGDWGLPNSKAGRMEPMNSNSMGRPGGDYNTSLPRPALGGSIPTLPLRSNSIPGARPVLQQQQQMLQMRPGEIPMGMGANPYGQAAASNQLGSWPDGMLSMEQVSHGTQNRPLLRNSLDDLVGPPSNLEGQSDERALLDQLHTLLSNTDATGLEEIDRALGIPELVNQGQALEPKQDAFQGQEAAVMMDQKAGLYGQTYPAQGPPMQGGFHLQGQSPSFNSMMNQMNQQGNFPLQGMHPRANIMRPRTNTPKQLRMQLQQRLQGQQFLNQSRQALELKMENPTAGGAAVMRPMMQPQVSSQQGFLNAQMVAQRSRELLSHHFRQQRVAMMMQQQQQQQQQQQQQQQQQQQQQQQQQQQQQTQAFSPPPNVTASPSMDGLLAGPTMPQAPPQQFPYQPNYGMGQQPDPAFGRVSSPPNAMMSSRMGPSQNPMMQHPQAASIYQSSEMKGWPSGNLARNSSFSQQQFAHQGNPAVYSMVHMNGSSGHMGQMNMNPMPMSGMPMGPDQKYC

Peroxisome proliferator-activated receptor gamma (Homo sapiens), sequence (P37231 whole entry, looked up): as the sequence (P37231 whole entry, looked up) above
Protein phosphatase methylesterase 1 (Homo sapiens), sequence (Q9Y570 whole entry, looked up, the tested form may be a part): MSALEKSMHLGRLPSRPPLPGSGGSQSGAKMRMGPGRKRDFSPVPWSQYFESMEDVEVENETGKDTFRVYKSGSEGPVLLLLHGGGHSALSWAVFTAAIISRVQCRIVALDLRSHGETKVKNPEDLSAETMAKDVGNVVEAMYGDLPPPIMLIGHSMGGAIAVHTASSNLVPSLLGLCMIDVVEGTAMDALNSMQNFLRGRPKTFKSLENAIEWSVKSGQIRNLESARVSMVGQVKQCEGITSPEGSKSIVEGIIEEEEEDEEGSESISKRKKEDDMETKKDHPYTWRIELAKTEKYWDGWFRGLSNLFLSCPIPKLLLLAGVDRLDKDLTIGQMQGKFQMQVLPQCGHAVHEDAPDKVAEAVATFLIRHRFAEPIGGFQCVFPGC
(Lyso)-N-acylphosphatidylethanolamine lipase (Mus musculus), sequence (Q8VD66 whole entry, looked up): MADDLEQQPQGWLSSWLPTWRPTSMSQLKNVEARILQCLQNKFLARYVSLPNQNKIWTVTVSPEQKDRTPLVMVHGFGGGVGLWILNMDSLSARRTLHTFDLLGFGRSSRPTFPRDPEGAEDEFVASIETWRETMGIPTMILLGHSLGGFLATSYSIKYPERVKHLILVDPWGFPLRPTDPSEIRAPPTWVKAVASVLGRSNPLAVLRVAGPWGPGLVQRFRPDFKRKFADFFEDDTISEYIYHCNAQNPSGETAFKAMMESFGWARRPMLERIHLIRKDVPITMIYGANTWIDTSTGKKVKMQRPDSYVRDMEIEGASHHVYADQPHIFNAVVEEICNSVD
Nuclear receptor coactivator 3 (Homo sapiens), sequence (Q9Y6Q9 whole entry, looked up, the tested form may be a part): as the sequence (Q9Y6Q9 whole entry, looked up) above
Steroidogenic factor 1 (Homo sapiens), sequence (Q13285 whole entry, looked up, the tested form may be a part): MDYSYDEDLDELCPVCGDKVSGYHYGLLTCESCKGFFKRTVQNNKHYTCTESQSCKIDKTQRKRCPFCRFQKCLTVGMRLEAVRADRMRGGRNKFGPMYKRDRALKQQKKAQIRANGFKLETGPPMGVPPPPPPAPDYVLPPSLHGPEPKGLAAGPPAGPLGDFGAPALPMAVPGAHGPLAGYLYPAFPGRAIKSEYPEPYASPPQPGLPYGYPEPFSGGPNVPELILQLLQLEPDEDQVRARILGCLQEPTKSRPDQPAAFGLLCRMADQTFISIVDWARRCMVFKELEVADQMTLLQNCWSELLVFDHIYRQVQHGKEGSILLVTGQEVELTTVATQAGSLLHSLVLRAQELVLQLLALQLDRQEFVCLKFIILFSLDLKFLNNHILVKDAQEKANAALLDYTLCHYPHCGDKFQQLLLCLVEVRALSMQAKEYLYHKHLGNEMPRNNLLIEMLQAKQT
Nuclear receptor subfamily 5 group A member 2 (Homo sapiens), sequence (O00482 whole entry, looked up): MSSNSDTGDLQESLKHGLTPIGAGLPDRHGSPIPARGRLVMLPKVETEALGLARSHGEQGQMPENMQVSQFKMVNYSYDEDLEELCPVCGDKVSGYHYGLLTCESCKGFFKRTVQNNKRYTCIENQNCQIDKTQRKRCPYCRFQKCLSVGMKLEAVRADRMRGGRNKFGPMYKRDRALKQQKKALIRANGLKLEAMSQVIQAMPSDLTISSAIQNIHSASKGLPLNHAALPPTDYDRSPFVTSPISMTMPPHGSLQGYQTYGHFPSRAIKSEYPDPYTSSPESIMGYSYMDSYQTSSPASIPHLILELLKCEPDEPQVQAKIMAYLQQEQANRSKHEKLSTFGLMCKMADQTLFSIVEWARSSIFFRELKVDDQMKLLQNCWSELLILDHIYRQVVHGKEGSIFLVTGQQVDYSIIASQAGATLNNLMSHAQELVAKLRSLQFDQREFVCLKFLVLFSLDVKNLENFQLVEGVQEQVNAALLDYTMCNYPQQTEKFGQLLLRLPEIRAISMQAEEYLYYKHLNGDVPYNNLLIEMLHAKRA
COUP transcription factor 2 (Homo sapiens), sequence (P24468 whole entry, looked up): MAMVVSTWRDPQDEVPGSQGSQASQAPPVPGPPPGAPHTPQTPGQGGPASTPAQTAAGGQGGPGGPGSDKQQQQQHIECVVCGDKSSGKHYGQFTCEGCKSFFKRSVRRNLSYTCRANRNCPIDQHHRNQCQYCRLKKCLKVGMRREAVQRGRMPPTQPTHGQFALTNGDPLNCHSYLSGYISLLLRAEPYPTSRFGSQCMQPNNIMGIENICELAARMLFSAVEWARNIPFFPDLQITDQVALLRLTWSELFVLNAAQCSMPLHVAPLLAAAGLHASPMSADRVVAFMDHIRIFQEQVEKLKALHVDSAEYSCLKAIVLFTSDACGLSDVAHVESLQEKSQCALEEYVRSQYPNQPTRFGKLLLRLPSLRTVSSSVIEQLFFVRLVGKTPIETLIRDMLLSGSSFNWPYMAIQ

NP(=O)(OCC(F)(F)F)Oc1ccc(Cl)cc1 (stereo not drawn)
inhibition [1]: 30.6% (active)

CC1Oc2cc3c(-c4c(O)cc(O)c5c(O)c6c(cc45)OC(C)C(C)C6=O)c(O)cc(O)c3c(O)c2C(=O)C1C (stereo not drawn)
inhibition [1]: 53.6% (active)

COc1ccc(C(O)P(=O)(Oc2ccccc2)Oc2ccccc2)cc1 (stereo not drawn)
inhibition [1]: 42.8% (active)

O=P(Oc1ccccc1)(Oc1ccccc1)C(O)c1ccc(Cl)cc1 (stereo not drawn)
inhibition [1]: 59.3% (active)

CCOC(=O)c1c(NS(=O)(=O)c2ccccc2)n(CCCOC)c2nc3ccccc3nc12
inhibition [1]: 0.94%

CCOc1cccc(=NC2CCCCC2)c2c(C)[nH]c(C)c12
inhibition [2]: 21.3% | inhibition [3]: 20.1% | inhibition [4]: 16.3% | activation [5]: 0.2% | inhibition [6]: -0.97% | inhibition [7]: -1.3%

O=C(CN1CC=C(c2ccccc2)CC1)Nc1c(Cl)cccc1Cl
inhibition [1]: 28.2% (active)

CC1=CC(=Cc2sc3ccccc3[n+]2C)C=C(C)O1
inhibition [8]: 77.1% (active) | inhibition [9]: 22.8% (active) | inhibition [10]: 22.2% (active) | inhibition [11]: 50.2% (active) | inhibition [12]: 105% (active) | inhibition [13]: 80.4% (active) | inhibition [14]: 87.6% (active) | inhibition [15]: 8.63% | inhibition [16]: 55% (active)

O=c1c2ccccc2nc(/C=C/c2ccc(O)c(O)c2)n1-c1ccccc1
inhibition [1]: -7.92%

COc1cc(-n2c(=S)[nH]c3ccc(C)cc3c2=O)c(Cl)cc1Cl
activation [17]: 24.6% (active) | activation [18]: 12.2% | activation [19]: 12.4% | inhibition [4]: 37.6% (active)

CCCCn1c(C)c(C(=O)OCC)c2c(CN3CCCC3)c(O)ccc21
inhibition [1]: 10.3%

CC(C)C(=O)c1cn(Cc2ccccc2C#N)c2ccccc12
inhibition [1]: 62.8% (active)

Cc1cc(Br)c(NC(=O)CN2CC=C(c3ccccc3)CC2)c(Br)c1
inhibition [1]: 44.9% (active)

CSC1=NP(=S)(SC)N(C)c2nc3n(c21)CCC3 (stereo not drawn)
activation [17]: 51.6% (active) | activation [18]: 33.3% (active) | activation [19]: 35.7% (active)

NC(Cc1cc(O)c(O)cc1O)C(=O)O (stereo not drawn)
inhibition [1]: 69.4% (active)
